Compound activity from PubChem.
Shown are actives, neighbours in structure and some others; about 1.6% of the full set was active somewhere.
PPC-1+TRAIL kill – compounds killing PPC-1 cancer cells with TRAIL present (potentiator screen, no TRAIL-free arm); cell killing (% activity), % at 4 µM or 5 µM; PPC-1 cells + TRAIL, ATPLite viability luminescence; actives 0.41% (n = 220,000);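 active means cell killing above 50% in the first pass at 4 µM, then a duplicate retest at 5 µM averaging 50% or more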
Platelet DG rel – modulates dense granule release in human platelets | human platelet-rich plasma, SFLLRN dense granule ATP release, luminescence | inhibition, %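 (compounds screened at 7.5 µM in platelet-rich plasma)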 | actives 0.22% (n = 300,000);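 active means mean replicate score, as percent of positive control, at or above 50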
STAT3 inh-1 – inhibitors of IL-6 induced STAT3 signaling; U3A cells, IL-6 STAT3-luciferase reporter, luminescence; host cell line lacks STAT1; inhibition, % at 5.5 µM; actives 0.89% (n = 190,000);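 active means inhibition above the mean inhibition across all screened compounds plus 3 SD, cut at about 44% in these data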
STAT1 blocker – inhibitors of IFN-gamma induced STAT1 signaling | inhibition, % at 5.5 µM | actives 0.35% (n = 200,000) | NIH 3T3 STAT1-luciferase reporter, luminescence | AID 920;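 active means inhibition above a set limit, the mean inhibition across all tested compounds plus 3 SD, cut at about 34% in these data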
C8 TRAIL sens – sensitizes caspase-8 expressing cells to TRAIL | NB7+C8 cells + TRAIL, ATPlite viability luminescence | inhibition (viability loss, TRAIL sensitization), % at 10 µM | actives 1% (n = 360,000) | AID 624354;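 active means compounds causing at least 50% loss of cell viability in the single-dose screen, relative to plate controls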
STAT3 inh-2 – confirmation of STAT3 signaling inhibitors. actives 45% (n = 1,200). shares compounds with STAT3 inh-1. AID 1265. U3A cells, IL-6 STAT3 luciferase reporter, luminescence; cell line lacks STAT1. inhibition, % at 5.7 µM;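 active means inhibition above the hit cutoff computed for the primary STAT3 screen, cut at about 44% in these data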
NFkB inh 2 – NF-kappaB inhibition in STAT3 inhibitor counter-screen | shares compounds with STAT3 inh-1 | HEK293T NF-kB luciferase reporter, TNF-alpha induced | inhibition, % at 5.7 µM | actives 36% (n = 1,200) | AID 1308;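 active means inhibition above the mean of solvent-only control wells plus 3 SD, cutoff set per campaign, cut at about 13% in these data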
STAT1 inh STAT3c – STAT1 inhibition in STAT3 inhibitor counter-screen. shares compounds with STAT3 inh-1. NIH 3T3 STAT1-luciferase reporter, IFN-gamma induced, luminescence. inhibition, % at 5.7 µM. actives 27% (n = 1,200). AID 1317;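 active means inhibition above the mean plus 3 SD of solvent-only control wells, limit set per screening run, cut at about 16% in these data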
Of the large screens only hits and unclear results are named; the others gave an inactive call (follow-up assays come after a bar, where shown).

COc1ccc(-n2ccnc2SCC(=O)NC2CCCC2)cc1	none (no result: PPC-1+TRAIL kill, Platelet DG rel, STAT3 inh-1, STAT1 blocker)
CN(C)c1ccc(CC(=O)N2CCCC(c3cc(C(=O)Nc4ccc5c(c4)OCO5)no3)C2)cc1 (centres undefined)	none (no result: PPC-1+TRAIL kill, Platelet DG rel, STAT3 inh-1, STAT1 blocker)
O=C(/C=C/c1ccccc1)NC(=S)NNC(=O)Cc1cccs1	none
Cc1nc(Nc2nc3ccccc3o2)nc2c1CCC2	STAT3 inh-1 70 | STAT3 inh-2 inactive | NFkB inh 2 inactive | STAT1 inh STAT3c inactive
Cc1ccc2nc(N3CCN(c4cccc(C)c4C)CC3)c3nnnn3c2c1	none
COc1cccc(CCN2C(=O)CCC3=C2CCC3=O)c1	none (no result: PPC-1+TRAIL kill, Platelet DG rel, STAT3 inh-1, STAT1 blocker)
CN(c1cccc(NC(=O)c2ccc(N(C)S(=O)(=O)c3ccccc3)cc2)c1)S(C)(=O)=O	none
O=C(NC1CCOc2ccccc21)c1ccc(Cl)nc1 (centres undefined)	none (no result: PPC-1+TRAIL kill, STAT3 inh-1, STAT1 blocker)
O=C(Nc1nonc1NC(=O)c1cccs1)c1cccs1	STAT3 inh-1 44 | STAT3 inh-2 47 | NFkB inh 2 13 | STAT1 inh STAT3c inactive
O=C(NCCC1=CCCCC1)c1ccc(Cl)cc1	STAT3 inh-1 47 (no result: C8 TRAIL sens) | STAT3 inh-2 inactive | NFkB inh 2 inactive | STAT1 inh STAT3c inactive
O=C(NC1CCCC1)C(c1cccnc1)N(C(=O)c1csnn1)c1ccc(F)cc1 (centres undefined)	none (no result: PPC-1+TRAIL kill, STAT3 inh-1, STAT1 blocker)
O=C(Nc1ccc(-c2cn3ccsc3n2)cc1)c1ccc(F)c(S(=O)(=O)N2CCOCC2)c1	STAT3 inh-1 45 | STAT3 inh-2 inactive | NFkB inh 2 inactive | STAT1 inh STAT3c inactive
CC(=O)Nc1ccc(-c2csc(Nc3ccc(Cl)cn3)n2)cc1	STAT3 inh-1 52 | STAT3 inh-2 46 | NFkB inh 2 inactive | STAT1 inh STAT3c inactive
CC(C)C[C@@H](C(=O)N[C@@H](C(=O)O)c1ccccc1)N1C(=O)N2CCc3c([nH]c4ccccc34)[C@@]2(C)C1=O	none (no result: PPC-1+TRAIL kill, STAT3 inh-1, STAT1 blocker)
CN(Cc1cn(Cc2ccc(Cl)cc2)nn1)C1CN(Cc2cn(Cc3ccc(Cl)cc3)nn2)S(=O)(=O)C1 (centres undefined)	none (no result: PPC-1+TRAIL kill, Platelet DG rel, STAT3 inh-1, STAT1 blocker)
COc1cccc(CNc2nc3cc(-c4ccccc4)sc3c(=O)n2C)c1	none (no result: PPC-1+TRAIL kill, Platelet DG rel, STAT3 inh-1, STAT1 blocker)
CCCCC1CCC(c2nc(-c3ccccn3)no2)CC1 (centres undefined)	STAT3 inh-1 72 | STAT3 inh-2 inactive | NFkB inh 2 inactive | STAT1 inh STAT3c inactive
O=C(Cn1cnc2ccccc21)Nc1ccc(SC(F)F)cc1	STAT3 inh-1 73 | STAT3 inh-2 65 | NFkB inh 2 21 | STAT1 inh STAT3c inactive
O=C(Nc1ccc(Br)cc1)c1ccc(F)c(S(=O)(=O)NCc2cccs2)c1	STAT3 inh-1 57 | STAT3 inh-2 69 | NFkB inh 2 17 | STAT1 inh STAT3c 16
CC1CCN(c2nc3ccc(C(=O)N4CCN(Cc5ccc6c(c5)OCO6)CC4)cc3s2)CC1	STAT3 inh-1 49 | STAT3 inh-2 inactive | NFkB inh 2 inactive | STAT1 inh STAT3c inactive
O=c1c2ccccc2nc2c3ccccc3c(NCCN3CCOCC3)nn12	none (no result: C8 TRAIL sens)
Fc1cccc(F)c1/C=C/c1ccc2ccccc2n1	STAT3 inh-1 56, C8 TRAIL sens 58 | STAT3 inh-2 inactive | NFkB inh 2 23 | STAT1 inh STAT3c inactive
O=C(Nc1nccs1)c1ccc(S(=O)(=O)NCC2CCCCC2)cc1	STAT3 inh-1 71 | STAT3 inh-2 55 | NFkB inh 2 inactive | STAT1 inh STAT3c inactive
O=C(Nc1nccs1)c1ccc(S(=O)(=O)NCc2cccs2)cc1	none
CC(C)n1c(-c2ccc(N(C)C)cc2)nc2ccccc21	none (no result: Platelet DG rel)
O=C(NC1CCCCC1)C1c2ccccc2OCC(=O)N1Cc1ccco1 (centres undefined)	none (no result: PPC-1+TRAIL kill, Platelet DG rel, STAT3 inh-1, STAT1 blocker)
CCN(CC)S(=O)(=O)c1ccc(C(=O)OCC(=O)Nc2ccc(-c3nc4ccc(C)cc4s3)cc2)cc1	STAT3 inh-1 47, C8 TRAIL sens 75 | STAT3 inh-2 inactive | NFkB inh 2 inactive | STAT1 inh STAT3c inactive
COc1ccc(Cc2c(C(C)(C)C)nc3c(C)cc(Br)cn23)c(C)c1	none (no result: PPC-1+TRAIL kill, Platelet DG rel, STAT3 inh-1, STAT1 blocker)
Cn1cc([N+](=O)[O-])c(C(=O)Nc2nc(-c3ccc(Cl)cc3)cs2)n1	STAT3 inh-1 60, C8 TRAIL sens 94 | STAT3 inh-2 inactive | NFkB inh 2 18 | STAT1 inh STAT3c inactive
CCCCCn1c(=O)[nH]c2cc(C(=O)N3CCN(Cc4ccc5c(c4)OCO5)CC3)ccc2c1=O	STAT3 inh-1 87 | STAT3 inh-2 88 | NFkB inh 2 42 | STAT1 inh STAT3c 23
COc1ccc(NC(=O)COC(=O)Cn2cnc3ccccc32)cc1	none (no result: PPC-1+TRAIL kill, Platelet DG rel, STAT3 inh-1, STAT1 blocker)
Cc1ccsc1/C=C1\CCc2ccccc2C1=O	Platelet DG rel 64, STAT3 inh-1 78, C8 TRAIL sens 79 | STAT3 inh-2 48 | NFkB inh 2 inactive | STAT1 inh STAT3c inactive
CC(=O)Nc1ccc(SCC(=O)c2cc(C)n(-c3ccccc3)c2C)cc1	STAT3 inh-1 44 | STAT3 inh-2 inactive | NFkB inh 2 inactive | STAT1 inh STAT3c inactive
CCOC(=O)c1oc2ccc(S(=O)(=O)Nc3ccc4c(c3)n(C)c(=O)n4C)cc2c1C	STAT3 inh-1 60 | STAT3 inh-2 57 | NFkB inh 2 inactive | STAT1 inh STAT3c inactive
COc1ccc2c(c1)oc(=O)c1c3ccccc3[nH]c21	STAT3 inh-1 60 | STAT3 inh-2 62 | NFkB inh 2 inactive | STAT1 inh STAT3c inactive
Cc1ccc(-c2nc(NC(=O)c3nn(C)cc3[N+](=O)[O-])sc2C)cc1	STAT3 inh-1 54, STAT1 blocker 36, C8 TRAIL sens 93 | STAT3 inh-2 inactive | NFkB inh 2 15 | STAT1 inh STAT3c inactive
O=C(NCc1ccccc1)C1c2ccccc2OCC(=O)N1Cc1cccnc1 (centres undefined)	none (no result: PPC-1+TRAIL kill, Platelet DG rel, STAT3 inh-1, STAT1 blocker)
Cc1cnc(NC(=O)c2nn(C)cc2[N+](=O)[O-])s1	STAT3 inh-1 58 | STAT3 inh-2 inactive | NFkB inh 2 inactive | STAT1 inh STAT3c inactive
O=C(Nc1ccccn1)c1cccs1	none
CC1Cc2cc(-c3csc(NC(=O)Cc4ccccc4)n3)ccc2N1S(C)(=O)=O (centres undefined)	STAT3 inh-1 66 | STAT3 inh-2 53 | NFkB inh 2 13 | STAT1 inh STAT3c inactive
c1ccc(C(Cc2nc(-c3ccncc3)no2)c2ccccc2)cc1	STAT3 inh-1 65 | STAT3 inh-2 52 | NFkB inh 2 inactive | STAT1 inh STAT3c inactive
CC(=O)c1c(C)[nH]c(C(=O)COc2cc(C)cc(C)c2)c1C	STAT3 inh-1 44 | STAT3 inh-2 inactive | NFkB inh 2 inactive | STAT1 inh STAT3c inactive
CC(=O)c1c(N2CCN(c3cccc(Cl)c3)CC2)nc(=S)n(-c2ccccc2)c1C	none
Cc1ccc(Cn2ccc(NC(=O)CCSc3nc(-c4ccco4)cc(C(F)(F)F)n3)n2)cc1	none
